Experimental data as given in PubChem BioAssay AID1030 (National Center for Advancing Translational Sciences (NCATS), 2008).
Out of some 220,000 compounds screened, about 16,000 (7.3%) were called active. Not shown: some 25% with an inconclusive outcome. What follows is part of a selection rich in actives, with near analogues and random picks from the rest. A number with no mark means an inactive call. The call rests on the fitted dose curve; in most records, active means well fitted inhibition curve with a large enough effect (not every such curve was filed as active); inconclusive means small, poorly fitted or top-dose-only effect, or another doubt; inactive means no such curve, though single readings can be large or run the other way.

target: Aldehyde dehydrogenase 1A1 (Homo sapiens) (UniProt P00352); experiment: qHTS Assay for Inhibitors of Aldehyde Dehydrogenase 1 (ALDH1A1); details: Purified ALDH1A1, NADH fluorescence, propionaldehyde substrate; series mostly up to 75.3 µM; activity, negative = inhibition: at the top concentration;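 on activity, negative = inhibition: plate controls were no enzyme wells and a reference inhibitor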
Potency means the concentration at half of the fitted maximal effect.

Chain of Aldehyde dehydrogenase 1A1 (Homo sapiens) (P00352 whole entry, looked up): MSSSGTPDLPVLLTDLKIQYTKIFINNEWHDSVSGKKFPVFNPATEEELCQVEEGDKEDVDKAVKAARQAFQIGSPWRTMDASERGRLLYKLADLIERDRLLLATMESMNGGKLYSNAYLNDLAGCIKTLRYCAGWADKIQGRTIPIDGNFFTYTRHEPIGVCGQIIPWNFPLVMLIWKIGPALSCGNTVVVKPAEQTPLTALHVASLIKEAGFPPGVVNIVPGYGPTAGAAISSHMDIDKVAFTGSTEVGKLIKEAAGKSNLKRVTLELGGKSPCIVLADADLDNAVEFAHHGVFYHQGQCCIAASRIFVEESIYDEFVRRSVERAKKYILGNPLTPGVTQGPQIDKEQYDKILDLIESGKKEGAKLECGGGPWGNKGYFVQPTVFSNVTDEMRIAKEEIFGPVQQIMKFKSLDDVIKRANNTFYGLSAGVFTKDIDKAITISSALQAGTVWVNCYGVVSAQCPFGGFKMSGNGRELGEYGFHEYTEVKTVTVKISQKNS

SMILES | activity, negative = inhibition | Potency
Cc1nn(C(=O)c2ccoc2C)c(N)c1-c1ccccc1 | 1.61% | 
O=C(/C=C/c1cc2c(cc1Br)OCO2)NCc1ccc(Cl)cc1 | -10.2% | 
COCCN(C(=S)Nc1ccccc1OC)C1CCN(C(C)C)CC1 | -1.56% | 
Cc1ccc(C(=O)CNc2ccc(F)cc2)cc1 |  | 11.2 µM (active)
N#Cc1c(-c2ccc(F)cc2)nc(-c2ccccc2)[nH]c1=O | -6.35% | 
Cc1ccc(S(=O)(=O)N(C)C)cc1NC(=O)COC(=O)c1c(C)noc1C | 10.9% | 
O=C(CSC1=Nc2ccccc2C2=NC(CC(=O)NCc3ccco3)C(=O)N12)NCc1ccco1 (stereo unspecified) |  | 7.94 µM (active)
COC1(C2=NCCN2)COc2ccccc2O1 (stereo unspecified) | 0.458% | 
O=C(NNC(=O)c1cnccc1C(F)(F)F)c1ccc(Cl)cc1 | 10.2% | 
COc1ccc(C)cc1-n1nnnc1SCc1nc2ccccc2c(=O)[nH]1 |  | 39.8 µM (active)
COc1ccc(/C(C)=N/Nc2cc(C(F)(F)F)ccc2Cl)c(OC)c1 | 15% | 
CC(=O)Nc1ccc(NC(=O)CSc2nnc(COc3ccccc3C)n2CC2CCCO2)cc1 (stereo unspecified) |  | 10 µM (active)
O=C(CCc1ccc(S(=O)(=O)N2CCOCC2)cc1)NN=C1CCCCCCC1 | -9.69% | 
Cc1ccccc1CN(c1ccc(C(=O)NCC2CCCO2)cc1)S(C)(=O)=O (stereo unspecified) | 10.6% | 
O=C(NNC(=O)C1CCN(c2ncccn2)CC1)c1ccccc1 |  | inactive
COc1ccccc1NC(=O)C1=C(C)Nc2nnnn2C1c1cccc(Br)c1 (stereo unspecified) | -5.9% | 
CC(OC(=O)CNS(=O)(=O)/C=C/c1ccccc1)C(=O)Nc1ccc(S(=O)(=O)N2CCCC2)cc1 (stereo unspecified) |  | 1.26 µM (active)
COc1cc(C2C(N3C(=O)c4ccccc4C3=O)C(=O)N2c2ccc(C)c(C)c2)cc(OC)c1OC (stereo unspecified) | 3.1% | 
CC1CCN(CCC(=O)Nc2ccccc2)CC1 | 5.39% | 
Cc1ccc(C2=N/C(=C\c3ccc(OS(=O)(=O)c4ccc(C)cc4)cc3)C(=O)O2)cc1 |  | 25.1 µM (active)
COC(=O)CCCC1=CC2=CC(=O)C(C)(OC(=O)c3cccs3)C(=O)C2=CN1c1cccc(C#N)c1 (stereo unspecified) | 1.29% [at 13.5 µM] | 
COc1ccc(C2CC(c3cccs3)=NN2C(=O)CSc2nncs2)cc1OC (stereo unspecified) | -3.31% | 

SMILES | activity, negative = inhibition | Potency
COc1ccccc1CSc1ncc(-c2ccc([N+](=O)[O-])cc2)[nH]1 |  | 28.2 µM (active)
Cc1ccc(OC(=O)CCC(=O)Nc2ccc(Br)cc2)cc1 | 11.2% | 
c1ccc(CN=C2Nc3ccccc3CS2)nc1 | 0.764% | 
COc1ccccc1N1CCN(C(=O)CSc2nnc(-c3ccoc3C)o2)CC1 |  | 1.58 µM (active)
CC(=O)Nc1cccc(C(=O)Nc2nc(C)cs2)c1 | -0.569% | 
Clc1ccc(CSc2nnc3c(n2)[nH]c2ccccc23)cc1 | 7.53% | 
O=C(O)C1C2CC2CN1C(=O)c1ccc(Cl)cc1Cl (stereo unspecified) | 1.47% | 
CCn1cc(CN2CCCC(CNS(=O)(=O)Cc3ccccc3)C2)cn1 (stereo unspecified) | 5.21% | 
O=C(/C=C/c1ccco1)Nc1ccc(Oc2ccccc2)cc1 | 2.63% | 
O=C(O)CCCC(=O)Nc1ccc(Oc2cccc(C(F)(F)F)c2)nc1 | 9.57% | 
CCn1cc(-c2cc(C(=O)O)on2)c(C)n1 | 1.42% | 
CC(=O)Nc1ccc(OCC(=O)NCc2ccc(C)cc2)cc1 | -1.99% | 
CC(C)(C)C1CCC(=NNC(=O)c2ccc(Br)o2)CC1 (stereo unspecified) | -0.649% | 
COc1ccc2nc(Nc3nc(-c4cc5ccccc5oc4=O)cs3)sc2c1 | 1.54% | 
CCN1CCN(C(c2cccnc2)c2cc(Cl)c3cccnc3c2O)CC1 (stereo unspecified) |  | 1.78 µM (active)
Cc1cccc(C(=O)N2CCCN(C(=O)c3cccc(C)c3)CC2)c1 | -5.29% | 
O=c1[nH]oc(O)c1-c1ncc(C(F)(F)F)cc1Cl | 9.67% | 
CCOC(=O)NCc1ccc2c(c1)OCO2 | 4.82% | 
O=C(CC1NCCc2ccccc21)Nc1cccc(Cl)c1 (stereo unspecified) | 1.34% | 
COc1cc(NC(=O)CN(C)S(=O)(=O)c2ccc3nc(C)sc3c2)cc(OC)c1 | -1.71% | 
O=C(CN1CCOCC1)Nc1cc(Cl)ccc1Cl | -0.628% | 
O=C(NNc1ccccn1)c1ccc(Cl)nc1 | -11.2% | 

SMILES | activity, negative = inhibition | Potency
CCOCCCn1c(NN)nc2ccccc2c1=O | 0.593% | 
COc1ccc(Cn2nnc3c(=O)[nH]c(C4CCN(C(=O)c5ccccc5Cl)CC4)nc32)cc1 |  | 14.1 µM (active)
CCN(CC(=O)NCCc1ccccc1)S(=O)(=O)c1ccccc1 |  | 35.5 µM (active)
CCCOCC(O)CC(CC)C(=O)NNC(=S)Nc1ccccc1 (stereo unspecified) | -9.33% | 
Cc1ccccc1NC(=O)CN1C(=O)N/C(=C\c2cccn2-c2cccc(C(=O)O)c2)C1=O | -7.18% | 
O=C(N/N=C/c1ccc(OCc2ccccc2)cc1)c1ccc(O)cc1 | 12.2% | 
Cc1ccccc1CC1(CO)CCCN(C(=O)c2cc(-c3ccccc3)no2)C1 (stereo unspecified) | 6.3% | 
Cc1cc(C(=O)COC(=O)CNC(=O)c2ccc(F)cc2)c(C)n1Cc1ccco1 | -8.91% | 
CCOP(=O)(OCC)C(Nc1ccc([N+](=O)[O-])cc1)c1ccc(Cl)cc1 (stereo unspecified) | 2.42% | 
O=C(NC1(C(F)(F)F)NC(=O)N(C2CCCCC2)C1=O)c1ccco1 (stereo unspecified) | 2.2% | 
O=C1CCCCC(=O)c2ccccc2N1 | -2.2% | 
CCn1cnc2scc(-c3ccc(C)c(C)c3)c2c1=O | -6.88% | 
C[C@@H](Nc1nc(-c2ccccc2)nc2c1oc1ccccc12)C(=O)O |  | 7.08 µM (active)
CCOC(=O)c1ccc(NC(=S)N2CCCC2)cc1 | -15.1% | 
CN(C)S(=O)(=O)Oc1ccccc1C(=O)Nc1ccccc1Cl | 8.77% | 
COc1ccc(F)c(-c2nc(CN3CCC(c4ccccc4)CC3)c(C)o2)c1 | -4.43% | 
c1ccc2c(CSCc3nc4ccccc4[nH]3)cccc2c1 | 10.2% | 
COc1ccc(CCNC(=O)CN(c2ccccc2)S(C)(=O)=O)cc1 | 2.48% | 
O=C(NCc1ccc2c(c1)OCO2)c1ccc(Cl)s1 | 11.5% | 
O=C(Nc1ccncc1)c1cc(-c2ccccn2)nc2ccc(Br)cc12 | 0.055% | 
CCOc1ccccc1C(=O)NCc1ccco1 | -3.27% | 
Cc1ccc(/C=N/NC(=O)Cn2ccc(C(F)(F)F)n2)o1 | 2.52% | 
